# Laboratory results published in the supplement of paper PMC9177965.
# Where “and” joins values, the source holds several entries; their conditions need not be identical. Equal values may be shown once.
# Experiments:
# [1] = system: HT29 RNF43 G659fs (RNF43 659mut, CRISPR-edited); test: cell viability activity relative to DMSO (negative = inhibition); higher = more viable cells (less growth inhibition); settings: 5 µM; 96 h
# Experimental: (§1)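 Broad Repurposing Library primary screen at a single dose of 5 uM. HT29 sg-Ctrl and HT29 RNF43 G659fs CRISPR-edited isogenic cells were seeded at 2500 cells/well in 384-well plates in duplicate and treated for 96 h. Viability was read by CellTiter-Glo and reported as % activity relative to DMSO, with MG132 as the positive control (negative = growth inhibition).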
# [2] = system: HT29 sg-Ctrl (RNF43 wildtype); test: as above; settings: 5 µM; 96 h
# Experimental: as §1
Structure (SMILES),cell viability activity [1],cell viability activity [2]
COc1cccc2c1C(=O)c1c(O)c3c(c(O)c1C2=O)C[C@@](O)(C(=O)CO)C[C@@H]3O[C@H]1C[C@H](N)[C@H](O)[C@H](C)O1,-94% and -83.9%,-89.6% and -89.8% and -68.3%
CC[C@@H]1C(=O)N(C)c2cnc(Nc3ccc(C(=O)N[C@H]4CC[C@H](N5CCN(CC6CC6)CC5)CC4)cc3OC)nc2N1C(C)C,-66.4%,-77.9%
CC(C)(C)c1[nH]cnc1/C=c1\[nH]c(=O)/c(=C/c2ccccc2)[nH]c1=O,-55.7%,-54%
C[C@H](Oc1ccc(S(C)(=O)=O)cc1C(=O)N1CCN(c2ncc(C(F)(F)F)cc2F)CC1)C(F)(F)F,-65.2%,-57.9%
OCCNCCCOc1cccc(Cl)c1Cl,-45.4%,-43.2%
CC(C)N1CCN(c2ccc(OC[C@@H]3CO[C@@](Cn4cncn4)(c4ccc(Cl)cc4Cl)O3)cc2)CC1,-68%,-76%
C=CC(=O)Nc1cccc(Nc2nc(Nc3ccc(OCCOC)cc3)ncc2F)c1,-33.3%,-44.1%
Cc1ccc([N+](=O)[O-])cc1S(=O)(=O)N(C)/N=C/c1cnc2ccc(Br)cn12,-88.7%,-94.4%
Cc1cc(Nc2cc(N3CCN(C)CC3)nc(/C=C/c3ccccc3)n2)n[nH]1,-74.6%,-75.7%
COc1c(OCCCN2CCOCC2)ccc2c3n(c(=NC(=O)c4cnc(N)nc4)nc12)CCN3,-59.6%,-46.8%
CO[C@@H]1[C@H](N(C)C(=O)c2ccccc2)C[C@H]2O[C@]1(C)n1c3ccccc3c3c4c(c5c6ccccc6n2c5c31)C(=O)NC4,-53.8%,-61.4%
CC(C)=CCC/C(C)=C/CC/C(C)=C/CSc1ccccc1C(N)=O,-26.6%,-6.13%
CC(C)C[C@H](NC(=O)[C@H](Cc1ccccc1)NC(=O)c1cnccn1)B(O)O,-94.1%,-94.6%
O=C(O)c1ccc(-n2nc(-c3ccccc3O)nc2-c2ccccc2O)cc1,-27.9%,-27.1%
C=CC(=O)Nc1cccc(Sc2nc(Nc3ccc(N4CCN(C)CC4)cc3)ncc2Cl)c1,-59.9%,-42.7%
CC(=O)c1c(C)c2cnc(Nc3ccc(N4CCNCC4)cn3)nc2n(C2CCCC2)c1=O,-37.2%,-48.4%
CC(C)[C@](O)(c1ccc2cc(OC(F)F)c(OC(F)F)cc2c1)c1c[nH]nn1,-54.8%,9.17%
CC(C=CC(=O)NO)=CC(C)C(=O)c1ccc(N(C)C)cc1 (centres undefined),-95.2%,-94.9%
Clc1cc(Cl)c(OCC#CI)cc1Cl,-35.5%,-23.2%
OCc1ccc(-c2ccc(-c3ccc(CO)s3)o2)s1,-51.5%,-42.8%
COc1ccc(C[C@H](NC(=O)[C@H](C)NC(=O)CN2CCOCC2)C(=O)N[C@@H](Cc2ccccc2)C(=O)[C@@]2(C)CO2)cc1,-95.4%,-94.4%
NS(=O)(=O)C#Cc1ccccc1,-68.8%,-72.2%
Cc1ccc(/C=C2\CNC/C(=C\c3ccc(C)cc3)C2=O)cc1,-93.6%,-92.7%
Cc1cc(O)c(-c2ccc([C@@H](C)CN)cc2)c2c1[nH]c(=O)c1sccc12,-92.6%,-92.7%
CN1CCN(CCOc2cc(OC3CCOCC3)c3c(Nc4c(Cl)ccc5c4OCO5)ncnc3c2)CC1,-54.8%,-58.9%
Cc1c(-c2ccc(O)cc2)n(Cc2ccc(OCCN3CCCCCC3)cc2)c2ccc(O)cc12,-67.2%,-93.1%
COc1c(C)c2c(c(O)c1C/C=C(\C)CCC(=O)O)C(=O)OC2,-22.3%,-27.7%

Structure (SMILES),cell viability activity [1],cell viability activity [2]
Cc1nc(Nc2n[nH]c3c2CN(C(=O)N[C@H](CN(C)C)c2ccccc2)C3(C)C)c2sccc2n1,-73.8%,-79.1%
CN(C)C(=O)c1cc2cnc(Nc3ccc(N4CCNCC4)cn3)nc2n1C1CCCC1,-26%,-39.7%
O=C(NOCC1CC1)c1ccc(F)c(F)c1Nc1ccc(I)cc1Cl,-66.2%,-77.6%
CON(C)C(=O)N1N=C(c2cc(F)ccc2F)S[C@@]1(CCCN)c1ccccc1,-73.8%,-69.7%
NC(=O)N1CCC(CC(=O)N2CCC([C@H]3c4ncc(Br)cc4CCc4cc(Cl)cc(Br)c43)CC2)CC1,-51%,-56.6%
CNC(=O)c1ccccc1Nc1nc(Nc2ccc(N3CCOCC3)cc2OC)ncc1Cl,-73.1%,-70.3%
COCC[n+]1c2c(n(Cc3cnccn3)c1C)C(=O)c1ccccc1C2=O,-96.6%,-95.6%
CN1C/C=C/CCOc2cccc(c2)-c2ccnc(n2)Nc2cccc(c2)C1,-92.8%,-89.6%
COc1ccc(CCCOC(Cn2ccnc2)c2ccc(OC)cc2)cc1 (centres undefined),-67.2%,-31.3%
CN(C)C/C=C/C(=O)Nc1ccc(C(=O)Nc2cccc(Nc3ncc(Cl)c(-c4c[nH]c5ccccc45)n3)c2)cc1,-87.2%,-86.4%
Cc1cn([C@H]2C[C@H](N=[N+]=[N-])[C@@H](CO)O2)c(=O)[nH]c1=O,-29%,-2.51%
Nc1ncnc2c1c(-c1cccc(OCc3ccccc3)c1)cn2C1CC(CN2CCCC2)C1 (centres undefined),-48%,-56.6%
O=C(c1ccc(-c2ccc(Cl)cc2)o1)N(Cc1ccccn1)c1ccc(N2CCNCC2)cc1,-45.7%,-21.3%
CC(C)/N=c1\cc2n(-c3ccc(Cl)cc3)c3ccccc3nc-2cc1Nc1ccc(Cl)cc1,-75.3%,-75.7%
CCCOc1ccc2[nH]c(NC(=O)OC)nc2c1,-69.6%,-55.8%
Cc1cccc(-c2[nH]c(C(C)(C)C)nc2-c2ccc3c(c2)OCO3)n1,-79.2%,-50.7%
CCOC(=O)[C@H](Cc1ccccc1)NC(=O)c1cc(Cl)c(OCCN2CCN(C)CC2)c(Cl)c1O,-34%,-41.2%
CN(C)CCOc1ccc(/C(=C(/CCCl)c2ccccc2)c2ccccc2)cc1,-85.2%,-82.8%
COc1cc(NC(=O)Nc2cccc(CNC(=O)O[C@H]3CCOC3)c2)ccc1-c1cnco1,-41.5%,-23.6%
Cc1cc(OCc2nnc(SC3CCCC3)n2-c2cccnc2)ccc1-c1ccc(S(C)(=O)=O)cc1,-86.4%,-74.8%
Cc1cccc(/C=N/Nc2cc(N3CCOCC3)n3nc(-c4ccncc4)cc3n2)c1,-56.4%,-51.8%
CC(C)Nc1cc(-c2c[nH]c(C(=O)N[C@H](CO)c3cccc(Cl)c3)c2)c(Cl)cn1,-71.1%,-78.7%
CC(C)N(C[C@H]1O[C@@H](n2cnc3c(N)ncnc32)[C@H](O)[C@@H]1O)[C@H]1C[C@@H](CCc2nc3cc(C(C)(C)C)ccc3[nH]2)C1,-24.1%,-26.5%
CCCCCCCCN=c1ccn(CCCCCCCCCCn2ccc(=NCCCCCCCC)cc2)cc1,-94.6%,-92.1%
CCC[C@H](NC(=O)/C(C#N)=C/c1cccc(Br)n1)c1ccccc1,-95.3%,-92.4%
CC(C)(C)c1nc(-c2cccc(NS(=O)(=O)c3c(F)cccc3F)c2F)c(-c2ccnc(N)n2)s1,-69.4%,-68.4%
COc1cc(-c2ncn(/C=C/C(=O)OC(C)C)n2)cc(C(F)(F)F)c1,-69.7%,-76.9%

Structure (SMILES),cell viability activity [1],cell viability activity [2]
Cn1cncc1[C@@](N)(c1ccc(Cl)cc1)c1ccc2c(c1)c(-c1cccc(Cl)c1)cc(=O)n2C,-30.6%,-33.3%
OC[C@H]1O[C@@H](Oc2cc(O)cc(/C=C/c3ccc(O)cc3)c2)[C@H](O)[C@@H](O)[C@@H]1O,-34.4%,-36%
C1=N/C2=N/c3ccc(OCCN4CCCC4)c(c3)COC/C=C/COCc3cccc(c3)C(=C1)N2,-41.5%,-31.8%
COc1c(C)cnc(Cn2cc(C#CCC(C)(C)O)c3c(Cl)nc(N)nc32)c1C,-42.7%,-88.4%
CN(C)CCCC(=O)Nc1ccc(C(=O)Nc2cccc(Nc3ncc(Cl)c(-c4c[nH]c5ccccc45)n3)c2)cc1,-70.8%,-78.1%
O=c1cc(N2CCOCC2)oc2c(-c3cccc4c3sc3ccccc34)cccc12,-57.6%,-57.1%
CNC(=O)c1nn(C)c2c1C(C)(C)Cc1cnc(Nc3ccc(N4CCN(C)CC4)cc3)nc1-2,-66.2%,-74.1%
CCN(CC)CC1CCN(c2ncc3ncnc(Nc4ccc(F)c(Cl)c4)c3n2)CC1,-37.1%,-16.4%
CCCS(=O)(=O)Nc1ccc(F)c(C(=O)c2c[nH]c3ncc(Cl)cc23)c1F,-46.8%,-47.2%
S=c1[nH]cnc2nc[nH]c12,-51.6%,-49.4%
Cc1[nH]c2ccccc2c1CCNCc1ccc(/C=C/C(=O)NO)cc1,-99.3%,-96.1%
Nc1nc2[nH]cnc2c(=S)[nH]1,-81.6%,-73.9%
OCCCNc1cc(-c2ccnc(Nc3cccc(Cl)c3)n2)ccn1,-86.6%,-86%
CC(C)(N)c1cc(C(=O)N[C@@H]2CCc3ccc(Oc4ccnc5c4CCC(=O)N5)cc3C2)cc(C(F)(F)F)c1,-57.8%,-59.3%
COc1cc(C(=O)N2CCC(N3CCN(C)CC3)CC2)ccc1Nc1ncc2c(n1)N(C)c1ccccc1C(=O)N2C,-56.1%,-57.3%
CC(C)NC(=O)N1CC[C@H](NC2=Nc3cc(F)ccc3N(CC(F)F)c3ccc(Cl)cc32)C1,–,-50.8%
COc1ccc2[nH]c(C(=O)c3ccccc3)cc2c1,-61.7%,-55.7%
Clc1ccc2c(c1)CCc1cccnc1C2=C1CCNCC1,-39.8%,-28.4%
COc1cc2ncn(-c3cc(OCc4ccccc4C(F)(F)F)c(C(N)=O)s3)c2cc1OC,-72.5%,-65.4%
COc1cccc(OCCCN)c1-c1cc(Nc2cnc(C#N)cn2)n[nH]1,-78.2%,-86.9%
CC(C)(C)c1ccc(-c2nc3ccccc3[nH]2)cc1,-58.2%,-67.1%
C[C@@H](NC(=O)c1ncnc(N)c1Cl)c1ncc(C(=O)Nc2cc(C(F)(F)F)c(Cl)cn2)s1,–,-29.1%
CC(C)(O)C(=O)N1CCN(c2ccc(C(F)(F)F)c(C3=C(c4c[nH]c5ccccc45)C(=O)NC3=O)c2)CC1,–,-32.7%
CN1CCC(NC(=O)c2cc(-c3c(O)cc(O)cc3Oc3ccc([N+](=O)[O-])cc3)on2)CC1,-26.7%,-21.1%
COC(=O)c1ccc2c(C(=Nc3ccc(N(C)C(=O)CN4CCN(C)CC4)cc3)c3ccccc3)c(O)[nH]c2c1,–,-34.2%
